# Source: PubChem (National Center for Advancing Translational Sciences (NCATS))
# AmpC no deterg = AmpC beta-lactamase inhibition without detergent | Potency, µM (highest dose often 57.1 µM), for the others: top-dose activity change, negative = inhibition, usual class: inhibitors | AID 485341 | AmpC nitrocefin hydrolysis, absorbance 480 nm, 0.0001% Triton | P00811 | hit rate 0.52% among 330,000;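 further: potency means the concentration at half of the fitted maximal effect; plate controls were no compound for no effect and no enzyme for full effect; nearly all actives have a fitted effect of over 20% in size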
# Target sequence (P00811 whole entry, looked up): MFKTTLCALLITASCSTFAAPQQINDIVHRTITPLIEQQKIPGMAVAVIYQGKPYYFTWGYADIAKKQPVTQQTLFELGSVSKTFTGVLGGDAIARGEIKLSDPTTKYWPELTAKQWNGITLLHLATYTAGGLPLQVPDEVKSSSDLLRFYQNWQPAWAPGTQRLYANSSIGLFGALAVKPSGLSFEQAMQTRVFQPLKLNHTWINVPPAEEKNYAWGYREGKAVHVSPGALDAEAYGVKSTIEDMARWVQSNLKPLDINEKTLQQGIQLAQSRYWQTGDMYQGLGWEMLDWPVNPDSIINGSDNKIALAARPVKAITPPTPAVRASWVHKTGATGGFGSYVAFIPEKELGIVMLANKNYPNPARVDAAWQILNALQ
#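 20 mM phosphate pH 7.0 + 0.01% (detergent screen) or 0.0001% Triton X-100; 5.3 nM AmpC reagent; cpd preinc 15 min RT; nitrocefin (800 uM stock) to start; A480 q20 s × 4 min; Activity was normalised to no-enzyme and no-compound control wells.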
# SARS PLP yeast = SARS-CoV PLP inhibition in yeast; hit rate 0.19% among 330,000; Potency, µM (doses to about 32.9 µM), for the others: at the highest dose activity, positive = growth rescue, hits mostly activators; S. cerevisiae expressing SARS-CoV PLpro, growth rescue; AID 485353; calls by dose curve; further: potency means the concentration at half of the fitted maximal effect; 0% is about no effect; nearly all actives have a fitted effect of over 55% in size
# Cycloheximide cs = counter-screen hit for Shiga toxin inhibitors, cycloheximide; max response, %; hit rate 12% among 300,000; cell reporter, cycloheximide protein synthesis inhibition counterscreen; in the data active means max response mostly above about 13%, no sharp cut-off; inactive means mostly below about 14%; further: read at 38.3 µM for the half of the compounds with a filed dose; 0% is about no effect
# AMA1 RON2 block = inhibitors of Plasmodium falciparum AMA1-RON2 interaction; AlphaScreen AMA1-biotinylated RON2 peptide binding; Potency, µM (titrated, usually from 58.2 µM), without a hit: top-dose activity change, negative = inhibition, usual class: inhibitors; hit rate 0.2% among 360,000; AID 720542;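 further: potency means the concentration at half of the fitted maximal effect; 0% = vehicle wells and -100% = peptide control; nearly all actives have a fitted effect of over 45% in size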
#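 AMA1 (3D7) with his tag at 25 nM final met compounds first, then biotinylated RON2 peptide at 25 nM; detection used donor plus acceptor beads, 10 µg/mL apiece, read by AlphaScreen after 30 min at room temperature.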
# AmpC detergent = AmpC beta-lactamase inhibition with detergent present. AmpC hydrolysis of nitrocefin, absorbance 480 nm, 0.01% Triton. Potency, µM (doses to about 114 µM), for inactives: top-dose activity change, negative = inhibition, usual class: inhibitors. hit rate 0.041% among 370,000. AID 485294;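 further: potency means the concentration at half of the fitted maximal effect; 0% = no-compound wells and -100% = no-enzyme wells; nearly all actives have a fitted effect of over 25% in size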
#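 20 mM phosphate pH 7.0 + 0.01% (detergent screen) or 0.0001% Triton X-100; 5.3 nM AmpC reagent; cpd preinc 15 min RT; nitrocefin (800 uM stock) to start; A480 q20 s × 4 min; Activity was normalised to no-enzyme and no-compound control wells.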
# Shiga toxin inh = blocks Shiga toxin action in Vero cells. Vero cells, Shiga toxin protein synthesis inhibition reporter. inhibition, % at 38.7 µM. hit rate 9.2% among 290,000; in the data active means inhibition mostly above about 28%, no sharp cut-off; inactive means mostly below about 43%; further: 0% is about no effect
# Starred values were filed as active, the others as inactive; u = inconclusive; x = no result given. Many of the other results were omitted from the sample, so hits are more common in it than they were. Unless noted, the call rests on the fitted dose curve; in most records, active means well fitted curve in the direction sought with a large enough effect; inconclusive means small, poorly fitted or top-dose-only effect, or another doubt; inactive means no such curve, though single readings can be large; an effect the other way counts as inactive or inconclusive.
SMILES,AmpC no deterg,SARS PLP yeast,Cycloheximide cs,AMA1 RON2 block,AmpC detergent,Shiga toxin inh
CCCSc1nc(SCC(=O)NCc2ccccc2)c2c3c(sc2n1)COC(C)(C)C3,-10%,4%,-5,0%,6%,-2
N/C(=N\OC(=O)c1ccccc1)c1cccnc1,-15%,0%,47*,14%,-6%,66*
CC1=C(C(=O)Nc2ccccc2)C(c2cccs2)n2nnnc2N1 (centres undefined),u,4%,-2,0%,-6%,-5
CN(C)c1ccc(NC(=O)Cc2ccccc2)c2ccccc12,-21%,0%,15*,1%,3%,33
CCOC(=O)C[C@H]1c2cc(F)ccc2S(=O)(=O)N1C1CCCCC1,x,x,x,0%,x,x
Nc1nc(SCc2ccccc2Cl)ns1,-15%,-23%,17*,u,-14%,58*
O=[N+]([O-])c1ccc(N/N=C/c2cn(-c3ccccc3)nc2-c2ccccc2)cc1,-15%,4%,10,-2%,-1%,31*
COC(=O)c1cn[nH]c1NC(=S)Nc1ccccc1C,-27%,-2%,45*,46%,-3%,92*
CCOC(=O)C1CCN(C(=O)Nc2ccc3nc(-c4ccco4)c(-c4ccco4)nc3c2)CC1,u,2%,-2,u,-4%,39
CCOC(=O)c1ccc2c(c1)N(CC(=O)N1CCCCC1)C(=O)C(C)(C)O2,46%,17%,3,1%,4%,1
CSc1ccccc1NC(=O)Nc1ccc(F)c(Cl)c1,-54%,-6%,34*,0%,-11%,61*
N#Cc1nc(-c2ccc(Cl)cc2)oc1NCc1ccco1,-19%,2%,28*,-11%,u,91*
O=C(N/N=C/c1ccc2c(c1)OCO2)c1ccc(NC(=O)c2ccc(F)cc2)cc1,u,7%,10,20%,-8%,55
CSc1ncccc1C(=O)OCC(=O)Nc1ccc2c(c1)OCO2,-7%,-4%,12,-17%,-10%,35*
CN(Cc1ccon1)Cc1cn[nH]c1-c1ccc(-c2ccccc2)cc1,32%,-1%,30*,-22%,2%,24
Cc1cc2c(cc1C)NC(c1nc3ccccc3[nH]1)C1=C(CC(C)(C)CC1=O)N2 (centres undefined),-34%,5%,3,-6%,-2%,-4
CSc1ccccc1NC(=O)Nc1cccc(Cl)c1C,-20%,1%,21,0%,2%,17
O=C(Nc1ccc(Oc2ccccc2)cc1)c1ccc(Cn2c(=O)[nH]c3ccsc3c2=O)cc1,16µM*,-3%,-6,-7%,-6%,-14
COCC(=O)N(Cc1cc2ccccc2[nH]c1=O)c1ccc(OC)cc1,-5%,5%,-3,6%,-10%,-7
O=C(NCCc1ccc(Cl)cc1)Nc1cccc(Cl)c1,-31%,-16%,13,11%,-9%,37*
O=C(c1ccc(Cl)cc1)C(Cn1cncn1)C(Sc1ccccc1)c1ccccc1 (centres undefined),16%,-25%,4,-3%,-13%,-8
Cn1ccnc1SCC(=O)N1CCc2ccccc21,-17%,-9%,31*,-10%,3%,79*
Cn1ccc2cc(S(=O)(=O)N3CCCC(C(=O)NCc4ccc(F)cc4)C3)ccc21 (centres undefined),x,x,x,x,-4%,x
Cc1ccc2oc(-c3cc(NC(=O)/C=C/c4ccco4)ccc3Cl)nc2c1,x,x,x,x,9%,x
Nc1c(C(=O)Nc2ccc(F)cc2)nnn1-c1cccc(C(F)(F)F)c1,-41%,1%,15*,-6%,0%,21
SMILES,AmpC no deterg,SARS PLP yeast,Cycloheximide cs,AMA1 RON2 block,AmpC detergent,Shiga toxin inh
COC1CCN(C(=O)c2ccc3oc(C(C)C)nc3c2)CC1,0%,1%,23*,2%,-1%,20*
N#Cc1nc(Cc2ccccc2)oc1NCc1cccnc1,-10%,19%,-1,-2%,-8%,-6
CC(c1ccon1)N(C)Cc1cn[nH]c1-c1ccc(F)cc1F (centres undefined),-1%,1%,-1,-1%,-8%,-3
O=C(N/N=C/c1cccc(OCC(=O)N2CCCC2)c1)C(=O)Nc1ccccc1F,-19%,8%,-2,6%,-9%,17
CCOC(=O)c1[nH]c2cc(OC)c(OC)cc2c1NC(=O)CN(C)C1CCCCC1,54%,-2%,-1,-2%,u,-14
Cc1nc2nc(-c3ccccc3)nn2c(C)c1C,x,x,x,-1%,x,x
CN(C)N1C(N)=C(C#N)C(c2cccnc2)C2=C1CC(C)(C)CC2=O (centres undefined),-4%,5%,20,0%,1%,-23
CCOC(=O)COc1ccc2cc(C(=O)OCC)c(=O)oc2c1,-4%,-4%,-4,-20%,-13%,27
O=C(NCCN1CCN(C(=O)C(c2ccccc2)c2ccccc2)CC1)C(=O)Nc1ccccc1,10%,6%,5,-12%,5%,-1
Cc1ccc(C(=O)N/N=C/C=C/c2ccccc2)o1,-18%,-2%,22,-5%,-3%,119*
CC(C)(C)OC(=O)N1CCC(C(=O)N2CCC[C@H]2C(=O)O)CC1,-19%,-16%,9.6*,-5%,-4%,60*
O=C(O)c1cccc(NS(=O)(=O)c2ccc3c(c2)C(=O)c2ccccc2C3=O)c1,-32%,0%,16*,-6%,2%,20
CN(Cc1ccccc1)C(=O)c1cc(-c2ccc(Br)cc2)on1,-29%,-18%,21*,27%,-3%,69*
O=C(COc1ncnc2cc(Cl)ccc12)c1ccccc1,-33%,1%,45*,7%,-7%,98*
CC(C)c1ccc(C(=O)OCC(=O)NC2CCCC2)cc1,-7%,-2%,27*,7%,-3%,31
CC(O)CC(C)O (centres undefined),2%,-3%,x,14%,1%,x
COCc1cc(C)nc2sc(C(=O)Nc3ccccc3Br)c(N)c12,-12%,-4%,-4,32%,-7%,-3
CCCCCOc1ccc(C2NC(=O)NC2=O)cc1 (centres undefined),-8%,6%,6,-9%,u,-35
CCOc1ccc(NC(=O)Cn2nnc(C(=O)Nc3ccc(OCC)cc3)c2N)cc1,x,x,x,x,5%,x
Cc1cc(C(=O)OCC(=O)Nc2sc3c(c2C#N)CCC(C)C3)c2ccccc2n1 (centres undefined),14µM*,-7%,0,-8%,2%,-3
C[C@H](CO)N1C[C@H](C)[C@@H](CN(C)Cc2ccncc2)Oc2c(NC(=O)C3CCCCC3)cccc2C1=O,202%,2%,x,4%,x,x
Nc1ncnc(Nc2ccccc2)n1,-12%,0%,x,-2%,-10%,x
CN(/N=C/c1ccc(Cl)cc1)c1ncc(Cl)cc1C(F)(F)F,-28%,-1%,11*,2%,-4%,1
CCOC(=O)c1c(-c2ccccc2)csc1NC(=O)CSc1ccccc1,-25%,-7%,5,3%,-11%,8
